E-sel TNF inh – blocks E-selectin expression induced by TNF alpha | AID 1246 | inhibition, % at 2 µM | HUVEC TNFa-induced E-selectin immunofluorescence, high content | hit rate 0.71% among 120,000;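 active = inhibition above the batch mean plus 3 SD, and confirmed as a hit on visual image review, cut at about 43% in these data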;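 also: 0% = TNF-stimulated DMSO wells and 100% = unstimulated control wells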
CYP2C19 act – activators of human cytochrome P450 2C19; activation factor at 5 µM; AID 1025; 96,000 tested, under 10 active; recombinant CYP2C19, luciferin-H EGE luminescence; hits give high values; 0 = fully inhibited enzyme, 1 = untreated enzyme;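 active = activation factor of at least 2 at 5 µM in the primary screen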;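 also: 0 = wells with 2.5 mM tranylcypromine and 1 = vehicle-only wells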
CYP2C9 act – CYP2C9 (human) activation. activation factor at 5 µM. AID 1024. P11712. hit rate 1.4% among 96,000. recombinant CYP2C9, luciferin-H conversion, luminescence; hits give high values; factor 1 = untreated enzyme, 0 = blocked;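 active = activation factor of 2 or more for CYP2C9 at a 5 µM dose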;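 also: 0 = sulfaphenazole-blocked wells and 1 = vehicle-only wells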
Target sequence (P11712 whole entry, looked up): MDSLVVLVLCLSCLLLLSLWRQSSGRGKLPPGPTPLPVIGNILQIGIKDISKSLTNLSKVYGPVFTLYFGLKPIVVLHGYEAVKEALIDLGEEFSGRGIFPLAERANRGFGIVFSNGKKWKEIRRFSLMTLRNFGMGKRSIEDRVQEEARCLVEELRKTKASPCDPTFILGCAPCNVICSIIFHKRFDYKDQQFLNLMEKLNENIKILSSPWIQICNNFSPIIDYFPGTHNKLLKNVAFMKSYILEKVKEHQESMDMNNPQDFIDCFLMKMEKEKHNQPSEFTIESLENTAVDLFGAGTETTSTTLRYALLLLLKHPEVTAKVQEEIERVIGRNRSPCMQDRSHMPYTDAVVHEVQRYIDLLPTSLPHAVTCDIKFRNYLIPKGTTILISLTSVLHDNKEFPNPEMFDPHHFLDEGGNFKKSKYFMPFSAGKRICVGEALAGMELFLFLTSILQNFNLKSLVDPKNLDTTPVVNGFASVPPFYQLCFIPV
cytoskel mod – modifiers of cytoskeleton assembly; HUVEC TNFa F-actin phalloidin imaging, high content; inhibition, % at 2 µM; hit rate 0.18% among 91,000; AID 836;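 active = inhibition above the batch mean plus 3 SD and confirmed as a hit by visual image inspection, cut at about 30% in these data, passing the limit was not always enough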
CYP2C19 inh – inhibitors of human CYP2C19; P33261; CYP2C19 Supersomes, luciferin-H EGE luminescence, 30 min; inhibition, % at 5 µM; hit rate 21% among 96,000; AID 778;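 active = CYP2C19 inhibition above a set limit at 5 µM in the primary screen, cut at about 50% in these data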;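 also: plate controls were negative control wells for no effect and 2.5 mM tranylcypromine positive control for full effect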
CYP2C9 inhib – inhibitors of human CYP2C9. P11712. CYP2C9 Supersomes, luciferin-H conversion, luminescence. inhibition, % at 5 µM. hit rate 20% among 96,000;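 active = blocking of liver enzyme CYP2C9 beyond about 50% at 5 µM, limit read from the data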
Numbers without * were called inactive; . = no result given. Compounds with a hit are over-represented: about 22% of the library has one in this group of screens.

SMILES | E-sel TNF inh | CYP2C19 act | CYP2C9 act | cytoskel mod | CYP2C19 inh | CYP2C9 inhib
CCOC(=O)c1sc(NC(=O)c2cccs2)cc1C | 16.2 | 0.6 | 0.4 | -3.6 | 43.2 | 64.6*
O=C(/C=C/c1ccc(F)cc1)NCCc1ccc2c(c1)OCCO2 | 2.7 | . | . | . | . | .
Cc1ccc2nc(NC(=O)Cn3cc4c(n3)CCCCC4)sc2c1 | . | 0.7 | 0.3 | -13.0 | 29.0 | 65.7*
CCOC(=O)C1=C(N)OC2=C(C(=O)CCC2)C1c1cccs1 (configuration not stated) | -7.8 | 0.1 | 0.2 | . | 88.2* | 80.2*
Cc1ccccc1CN1CCNC1=O | -30.3 | 0.8 | 0.8 | -0.8 | 21.5 | 23.0
Cc1nn(C)c(C)c1S(=O)(=O)N1CCCC(C(=O)N2CCN(c3ccccc3)CC2)C1 (configuration not stated) | 33.2 | 0.4 | 0.6 | -0.6 | 57.8* | 39.9
CCOc1ccccc1NC(=O)Cn1nnc(-c2ccc(OCC)c(OCC)c2)n1 | 59.2 | 0.1 | 0.2 | 9.3 | 88.6* | 85.0*
Cc1ccc2nsnc2c1S(=O)(=O)Nc1cccc2nsnc12 | 8.6 | 0.8 | 0.1 | -2.6 | 23.4 | 89.7*
CC(=O)Nc1ccc(S(=O)(=O)N2C3CCCC2CC(NC(=O)C2CCCCC2)C3)cc1 (configuration not stated) | -9.8 | 0.9 | 0.7 | -0.6 | 14.5 | 26.8
COc1ccc(Cl)cc1NC(=O)NC(C)c1ccncc1 (configuration not stated) | . | 0 | 0.1 | -0.6 | 97.1* | 91.9*
Nc1cc(=O)[nH]c(N2CCN(c3ccccc3)CC2)n1 | -28.5 | . | . | . | . | .
COc1cc(Cl)c(C)cc1NC(=O)CSc1cc(Cl)ccc1Cl | -5.0 | . | . | . | . | .
CCOC(=O)CSc1nnc(CNc2cccc(Cl)c2)n1C | 6.5 | . | . | -3.9 | . | .
COc1cc(C)c(C(C)C)cc1S(=O)(=O)N1CCOCC1 | . | 0.7 | 2* | . | 33.5 | -99.3
Cc1ccc(CNc2ncnc3cc(Cl)ccc23)o1 | 17.1 | 0.3 | 0.5 | -2.1 | 66.8* | 53.9*
Cc1ccc(-n2nc(C)c(NS(=O)(=O)c3ccccc3)c2C)cc1C | 7.5 | 0.6 | 0 | -4.2 | 41.9 | 96.4*
COC(=O)c1cc(OC)c(OC)cc1NC(=S)N1CCN(C/C=C/c2ccccc2)CC1 | -6.5 | . | . | . | . | .
CCN(C(=O)COC(=O)c1cn(-c2ccccc2)nc1-c1ccccc1)C1CCS(=O)(=O)C1 (configuration not stated) | -8.5 | . | . | . | . | .
COc1cc(NC(=O)c2cc(-c3cccc(O)c3)on2)cc(OC)c1OC | . | 0.9 | 1.4 | -5.3 | 11.6 | -44.8
CC1CC(=O)c2cnc(Nc3cccc(C(F)(F)F)c3)nc2C1 (configuration not stated) | 0.6 | 0.5 | 0.7 | 20.1 | 53.4* | 26.1
COc1ccc(CNC(=O)CSc2nc3nc(C)cc(C)n3n2)cc1 | -58.8 | 0.8 | 0.4 | 12.9 | 19.6 | 60.7*
O=C(NC(N1CCOCC1)C(Cl)(Cl)Cl)c1ccc(Br)cc1 (configuration not stated) | 13.3 | . | . | . | . | .
CCOc1ccc(OCC)c(NS(=O)(=O)c2ccc3c(c2)n(C)c(=O)c(=O)n3C)c1 | -12.7 | 0.9 | 0.9 | -30.0 | 14.9 | 13.1
O=C(COc1ccc(S(=O)(=O)N2CCCC2)cc1Cl)NCc1ccco1 | . | 0.9 | 0.1 | -10.6 | 7.5 | 85.4*
Cc1ccc(S(=O)(=O)N2c3ccccc3OCC2c2ccccc2)cc1 (configuration not stated) | -13.5 | . | . | -38.7 | . | .
SMILES | E-sel TNF inh | CYP2C19 act | CYP2C9 act | cytoskel mod | CYP2C19 inh | CYP2C9 inhib
O=C1CCCc2ccccc2N1Cc1ccccc1Cl | -3.2 | 0.1 | 0.5 | 3.0 | 87.8* | 46.4
N/C(=N\OC(=O)c1cc(Cl)ccc1Cl)c1cccnc1 | -34.0 | 0.3 | 0.7 | 11.2 | 72.1* | 34.5
C=CCn1c(SCC(=O)N2CCc3ccccc3C2)nc2sc(C)cc2c1=O | 11.5 | 0.4 | 0 | -4.2 | 63.1* | 96.0*
Cc1cccc(NC(=O)CSc2nnc([C@@H](N)Cc3ccccc3)o2)c1C | -8.1 | 0.3 | 0.9 | -4.5 | 69.9* | 9.4
CCOC(=O)C1=C(CSc2nc3ccccc3s2)NC(=O)NC1c1ccc(OC)cc1 (configuration not stated) | -16.2 | 0.4 | 0.5 | 11.8 | 59.8* | 46.2
Cn1c(Cn2c(=O)sc3ccccc32)nnc1SCc1cccnc1 | . | 0.6 | 1 | 4.8 | 42.5 | 0.6
CC(NC(=O)/C(=C\c1cccc([N+](=O)[O-])c1)NC(=O)c1ccco1)C(=O)O (configuration not stated) | 9.2 | . | . | . | . | .
COc1cc(Cl)ccc1S(=O)(=O)n1nc(C)cc1C | . | 0.3 | 0.8 | -1.9 | 75.0* | 15.0
CNC(=O)COc1ncnc2sccc12 | . | 1 | 0.9 | 18.9 | -0.4 | 9.8
